According to ChEMBL document CHEMBL3988442, “University of Dundee, Small-Polar-MMV Screening Library” (2021):
Among all 48,000 compounds or so, about 13,000 (27%) showed an effect of 50% or more. This is one part of the list.

Each compound was assayed on Wolbachia pipientis (assay: Anti-Wolbachia Cell-Based Screen). Settings: 5 µM.
Assay type: functional
Parameters: scale not given: in the data most compounds retested in dose-response had high values
`CN(C(=O)c1ccco1)C1CCC(NC(=O)OC(C)(C)C)CC1` (configuration not stated) was tested, and the “Percent Effect” value was -29.92%.
For `Cc1nc(CN2C(=O)CCC23CCN(Cc2ccco2)CC3)cs1`, the “Percent Effect” value was 111.9%.
`Cc1c(C(=O)N2CCC2(C)C)nnn1-c1cccc2cnccc12` was tested, and the “Percent Effect” value was 16.96%.
With `Cc1cccc(CN2C[C@@H]3CC[C@H](C2)N(Cc2c(C)noc2C)C3=O)n1` the “Percent Effect” value was -29.28%.
In the case of `COCC1CN(C(=O)c2ccco2)Cc2nccn2C1` (configuration not stated), the “Percent Effect” value is reported as 4.87%.
In the case of `Nc1cc(C(=O)N2CCCC3(C=Cc4ccccc4O3)CC2)ccn1` (configuration not stated), the “Percent Effect” value is reported as -15.12%.
`CC(=O)N(Cc1ncc(C)o1)C1CCN(Cc2ccon2)C1` (configuration not stated) was tested, and the “Percent Effect” value was 139.3%.
In the case of `Nc1nc2c(c(=O)[nH]1)CCN(C(=O)c1cccc3nccnc13)C2`, the “Percent Effect” value is reported as 6.132%.
In the case of `CN(CCCOc1ccccc1)C(=O)CN1CCc2cncnc2C1`, the “Percent Effect” value is reported as 0.7453%.
With `CCn1cc2c(n1)CN(S(=O)(=O)c1cn(C)cn1)CC2COC.O=C(O)C(F)(F)F` (configuration not stated) the “Percent Effect” value was -7.552%.
For `Cc1nn(CC(C)C)c(N(C)C)c1CNCc1cccc2c1OCO2`, the “Percent Effect” value was 0.06204%.
In the case of `O=C(NS(=O)(=O)c1cnn(-c2ccccc2F)c1)c1ccco1`, the “Percent Effect” value is reported as -14.51%.
With `CN(CCCO)c1nc(-c2ccc(C(N)=O)cc2)nc2c1CCNC2` the “Percent Effect” value was 101.5%.
In the case of `Cc1ccc(N2CCN(c3ccccc3C)CC2C)nn1` (configuration not stated), the “Percent Effect” value is reported as -2.059%.
For `CCOC(=O)[C@]12CCCN(Cc3ccco3)C[C@H]1CN(CCN(C)C)C2.O=C(O)C(F)(F)F.O=C(O)C(F)(F)F.O=C(O)C(F)(F)F`, the “Percent Effect” value was 13.18%.
`c1ccc2c(Cc3nnc([C@H]4CCN(C5CCCCC5)C4)o3)c[nH]c2c1` was tested, and the “Percent Effect” value was 3.447%.
For `CCn1cc(C(=O)N2CCCC3(CCC(=O)N(CCC(C)C)C3)C2)cn1` (configuration not stated), the “Percent Effect” value was 12.9%.
For `O=S1(=O)C[C@@H]2[C@H](C1)N(Cc1cc(F)cc(F)c1)CCN2CCO`, the “Percent Effect” value was 1.937%.
In the case of `Clc1ccc(C2(NCc3noc(C4CC4)n3)CCOCC2)cc1`, the “Percent Effect” value is reported as -0.4021%.
`CCN(CC)c1nc2sc(C(=O)NC(C)(C)C(=O)OC)cc2s1` was tested, and the “Percent Effect” value was 3.402%.
For `Fc1cccc(N2C[C@H]3CCN(c4cccnc4)C[C@H]3C2)c1.O=C(O)C(F)(F)F`, the “Percent Effect” value was 6.711%.
`CCn1ccc(NC(=O)c2cc(C)on2)n1` was tested, and the “Percent Effect” value was 120%.
In the case of `CC1(c2ccccc2)CCC(=O)N(CCN2CCCOC2=O)C1` (configuration not stated), the “Percent Effect” value is reported as -2.659%.
`COC(=O)c1ccc2ccn(CC3CCCO3)c(=O)c2c1` (configuration not stated) was tested, and the “Percent Effect” value was -4.095%.
`O=C(NCCNc1ccc(C(F)(F)F)cn1)c1cc(Cl)ccc1F` was tested, and the “Percent Effect” value was 114.8%.
In the case of `CC(C)CCN1CCN(c2ncnc3nc(N)ccc23)CC1`, the “Percent Effect” value is reported as 6.537%.
For `Cl.c1nc(CCC2CCCCN2)cc(N2CCCC2)n1` (configuration not stated), the “Percent Effect” value was 95.63%.
With `Nc1nccc(-c2cccc3ccnn23)n1` the “Percent Effect” value was -5.19%.
For `CN1CCC(Cc2nc(-c3cnccn3)n(C3CCS(=O)(=O)C3)n2)CC1` (configuration not stated), the “Percent Effect” value was -23.71%.
`CCc1nccn1C1CCCN(C(=O)c2ccc(N(C)C)nn2)C1` (configuration not stated) was tested, and the “Percent Effect” value was 8.431%.
With `CNC(=O)NC(=O)CN1CCCC(Cc2ccccc2OC)C1` (configuration not stated) the “Percent Effect” value was -10.54%.
With `COc1ccc2c(=O)n(CC3CCNC3)ccc2c1OC` (configuration not stated) the “Percent Effect” value was 10.36%.
With `CCS(=O)(=O)c1ncc(CN(C)Cc2ccccc2OC)n1CCOC` the “Percent Effect” value was -30.57%.
For `CC1COc2ccccc2N1C(=O)CCc1cscn1` (configuration not stated), the “Percent Effect” value was -5.764%.
With `O=C(CCc1ccccc1)C1CCCN(Cc2cncn2C2CC2)C1` (configuration not stated) the “Percent Effect” value was -3.844%.
For `CCOC(=O)CCC(=O)N1CCC(Oc2ncccc2Cl)CC1`, the “Percent Effect” value was 1.106%.
With `CCOc1ccnc(N2CCN(C(=O)c3cccc(C#N)c3)CC2)n1` the “Percent Effect” value was 3.478%.
In the case of `O=C1CC[C@H]2[C@H](CCN2C(=O)C2CCCO2)N1Cc1ccncc1` (some centres not stated), the “Percent Effect” value is reported as 9.155%.
For `CC(C)Nc1nc2c(s1)C(=O)CN(C)C2`, the “Percent Effect” value was 130.6%.
In the case of `COCC(=O)N1CC[C@H]2C[C@H](c3nnc(C4CC4)o3)O[C@@H]2C1`, the “Percent Effect” value is reported as 59.46%.
In the case of `Cc1cccc(C(=O)N2CCCN(Cc3cnn(C)c3)CC2)n1`, the “Percent Effect” value is reported as -11.33%.
In the case of `Cc1cc(C)c(C(=O)NCCNc2ncnc3ccccc23)c(=O)[nH]1`, the “Percent Effect” value is reported as -7.4%.
For `c1cc(NCc2cscn2)cc(OCCN2CCCCC2)c1`, the “Percent Effect” value was 8.828%.
With `CNC(=O)C1CCCCN1C(=O)c1csc(-c2ccc(C)o2)n1` (configuration not stated) the “Percent Effect” value was -2.315%.
In the case of `N#Cc1ccc(-c2nnc(CSCCN3CCOCC3)o2)cc1`, the “Percent Effect” value is reported as -12.22%.
With `COc1ccc(NC(=O)c2ccoc2C)c(N2CCN(C(C)=O)CC2)n1` the “Percent Effect” value was 0.9885%.
`CS(=O)(=O)N1CCC2(CCCN(CCCc3ccccc3)C2=O)C1` (configuration not stated) was tested, and the “Percent Effect” value was 8.67%.
`CC(=O)N1CCN(C(C)C)CC(COc2ccccc2)C1` (configuration not stated) was tested, and the “Percent Effect” value was 109.4%.
`CCOc1ccc(OCc2nccc(-c3cc(C(=O)O)ccn3)n2)cc1` was tested, and the “Percent Effect” value was -79.36%.
For `O=C(CN1CCCCC1Cn1cncn1)NCCc1ccc(F)cc1` (configuration not stated), the “Percent Effect” value was -1.768%.
For `Cc1cc2c(=O)n3c(nc2s1)CCN(Cc1cnc(C(C)C)nc1)CC3`, the “Percent Effect” value was -3.495%.
`CCn1cc(C(=O)N(C)Cc2c(F)cccc2Cl)cn1` was tested, and the “Percent Effect” value was 10.91%.
`NC(=O)CN(CC(N)=O)Cc1cccc(Oc2ccccc2)c1` was tested, and the “Percent Effect” value was -1.216%.
With `O=C(c1ccc(N2CCCC2)nn1)N1CCCC(n2cccn2)C1` (configuration not stated) the “Percent Effect” value was 6.785%.
`O=C(CCc1cccs1)N1CCC(Nc2cccnn2)CC1` was tested, and the “Percent Effect” value was -8.369%.
For `COCc1noc(Cn2c(=O)[nH]c3ccccc32)n1`, the “Percent Effect” value was 93.82%.
In the case of `Cc1ccsc1C(=O)NCC1COCc2c(C)nnn2C1` (configuration not stated), the “Percent Effect” value is reported as -4.017%.
`CN(CCc1ccccc1)c1cnn(CC(=O)N2CCSCC2)c(=O)c1` was tested, and the “Percent Effect” value was -7.275%.
`COc1ccc(CNC(=O)c2cc3c(nc2O)CCC(C)C3)cc1` (configuration not stated) was tested, and the “Percent Effect” value was -13.47%.
With `CCN1CCN(C(=O)c2cnn(-c3ccccc3Cl)c2)CC1` the “Percent Effect” value was 0.9462%.
In the case of `COC(=O)c1ccc(CN2CCC(c3n[nH]c(C)n3)CC2)s1`, the “Percent Effect” value is reported as 96.4%.
`Cc1cnn(Cc2cc(F)ccc2F)c1NC(=O)C1COCCO1` (configuration not stated) was tested, and the “Percent Effect” value was -3.747%.
With `COc1ccc(Cc2ncc3c(n2)CN(C(=O)C(C)(C)OC)C3)cc1` the “Percent Effect” value was 70.44%.
With `Cc1cnc(-n2cnnc2)c(-c2cccc3c2CCNC3)c1` the “Percent Effect” value was -5.841%.
With `Cn1c(C(=O)N2CCC(C3OCCO3)CC2)c(Cl)c2ccccc21` the “Percent Effect” value was 4.597%.
In the case of `Cc1cc(C)n(CC2CN(CC(=O)NC(C3CC3)C3CC3)CCO2)n1` (configuration not stated), the “Percent Effect” value is reported as 97.21%.
In the case of `CSc1nnc(C2CCN(C(=O)N3CCCC3)CC2)n1C(C)C`, the “Percent Effect” value is reported as 114%.
For `CC(=O)N(Cc1noc(C)n1)C1CCN(Cc2cnc(C)s2)C1` (configuration not stated), the “Percent Effect” value was 83.55%.
In the case of `Cc1cccc(S(=O)(=O)N2Cc3c(CN(C)C)nn(C)c3C2)c1`, the “Percent Effect” value is reported as -7.774%.
For `CC(C)C[C@H](NC(=O)c1cc(-c2cccn2C)n[nH]1)C(N)=O`, the “Percent Effect” value was 6.399%.
In the case of `CCCn1[nH]cc/c1=N\C(=O)CN1CCOC(Cn2cc(C)cn2)C1` (configuration not stated), the “Percent Effect” value is reported as 12.63%.
`Cc1nc(C)c(C)c(N2C[C@@H](CN3CCCN(C)CC3)[C@@H](CO)C2)n1` was tested, and the “Percent Effect” value was 1.463%.
`CCOC(=O)N1CCN(C(=O)Cn2ccc3ncccc3c2=O)CC1` was tested, and the “Percent Effect” value was -21.73%.
For `COc1ccc(-c2ncc(-c3nccn3CCN(C)C)cn2)cc1`, the “Percent Effect” value was -4.545%.
In the case of `COc1ccc(CN2CCc3c(CNC(=O)CC#N)nn(C)c3C2)cc1.O=C(O)C(F)(F)F.O=C(O)C(F)(F)F`, the “Percent Effect” value is reported as 8.44%.
For `COc1ccccc1CN1CCC(O)(Cn2ccc3ncccc32)CC1`, the “Percent Effect” value was 82.78%.
In the case of `O=C(C1CCOC1)N1C[C@H]2CN(Cc3cccnc3)C(=O)[C@H]2C1.O=C(O)C(F)(F)F` (some centres not stated), the “Percent Effect” value is reported as 101.2%.
`COc1ccccc1C1CNCCN1C(=O)c1ccc(F)cc1` (configuration not stated) was tested, and the “Percent Effect” value was 170.1%.
In the case of `O=C(Nc1cnn(CC(=O)N2CCCCO2)c1)c1ccccn1`, the “Percent Effect” value is reported as -7.331%.
In the case of `CC(C)C(CCO)NC(=O)Nc1cc(F)ccc1-n1cccn1` (configuration not stated), the “Percent Effect” value is reported as 1.933%.
With `Cc1cccc(CN2CCc3c(CNC(=O)CC#N)nn(C)c3C2)n1.O=C(O)C(F)(F)F` the “Percent Effect” value was -9.631%.
In the case of `Cc1ncsc1C(=O)N1CCn2nc(CN3CCSCC3)cc2C1`, the “Percent Effect” value is reported as -3.157%.
`Cc1nc(C)n(CC2CN(CCc3ccccc3Cl)CCO2)n1` (configuration not stated) was tested, and the “Percent Effect” value was -35.87%.
In the case of `CC(C)CN(Cc1ccc(C(F)(F)F)nc1)Cc1cnn(C)c1`, the “Percent Effect” value is reported as -7.949%.
`COCCN1CCC2(CC1)CC(N1CCOCC1)c1cc(C)ccc12.O=C(O)C(F)(F)F.O=C(O)C(F)(F)F` (configuration not stated) was tested, and the “Percent Effect” value was -13.01%.
With `CCc1c(C(=O)N2CCC3(CC(=O)NC3=O)C2)csc1C` (configuration not stated) the “Percent Effect” value was 4.433%.
`CC(C)CN1CCCC1c1ccc(C(=O)Nc2ccc3[nH]nnc3c2)s1` (configuration not stated) was tested, and the “Percent Effect” value was 0.6901%.
In the case of `Cc1nn(CC(C)C)c(N(C)C)c1CNCc1ccnn1C`, the “Percent Effect” value is reported as 113.6%.
`CCN(CC1CCOC1)C(=O)NCc1nnc2n1CCCCC2` (configuration not stated) was tested, and the “Percent Effect” value was 91.82%.
With `CC(C)C(C(=O)N1CCC(Nc2cccnn2)CC1)n1cncn1` (configuration not stated) the “Percent Effect” value was 1.287%.
`Cc1ccc(-c2ccsc2C(=O)NC2CCS(=O)(=O)C2)cc1` (configuration not stated) was tested, and the “Percent Effect” value was -8.809%.
With `CC(=O)N1CCC2(C1)c1ccccc1S(=O)(=O)N2C` (configuration not stated) the “Percent Effect” value was 115.8%.
In the case of `Cc1ccnc(C(NC(=O)c2ncoc2C)C2CC2)n1` (configuration not stated), the “Percent Effect” value is reported as -4.451%.
With `O=C(c1ccco1)N1CCCn2cnc(COCC3CC3)c2C1` the “Percent Effect” value was -7.899%.
In the case of `COc1c(CNCc2ccc(CN3CCOCC3)cc2)c(C)nn1C`, the “Percent Effect” value is reported as -11.29%.
`O=C(N[C@@H]1CN(Cc2ccoc2)[C@@H]2CCCO[C@@H]21)C1CC1.O=C(O)C(F)(F)F` was tested, and the “Percent Effect” value was 105.3%.
`Cc1ccc(C(=O)N2CCN(C(=O)NC(C)Cn3ccnc3)CC2)o1` (configuration not stated) was tested, and the “Percent Effect” value was 0.8524%.
In the case of `CCCc1nccn1-c1ccncc1`, the “Percent Effect” value is reported as 13.78%.
For `CC(Cc1cccs1)C(=O)NCc1cccc(N2CCCC2=O)c1` (configuration not stated), the “Percent Effect” value was 1.255%.
In the case of `CCCS(=O)(=O)CCN1CCOC(c2ccsc2)C1` (configuration not stated), the “Percent Effect” value is reported as -6.167%.
`CCCC(O)CN1CC(C)(C)CN(C(=O)c2ccc(Cl)cc2)CC1=O` (configuration not stated) was tested, and the “Percent Effect” value was 78.76%.
In the case of `N#Cc1ccsc1C(=O)N1CCCCC1Cn1cccn1` (configuration not stated), the “Percent Effect” value is reported as -3.499%.
